The campaign covered roughly 2,000 compounds. Fewer than 10 were called active. A selection follows. Unmarked numbers belong to inactive results.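 How the source made its calls: active means growth inhibition of at least 75% in every replicate, which also brings the mean inhibition to 75% or more; inconclusive means mean inhibition 75% or more but some replicate under 75%; inactive means the rest.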

The nature of the experiment: reduced viability of yeast carrying PfHsp90 – S. cerevisiae, BacTiter-Glo luminescence, antimalarial PfHsp90 inhibitor project, primary screen (AID 504594).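 Further: 0% = DMSO neutral control wells and 100% = 20 µM radicicol control wells; higher value means stronger growth inhibition because the sign is flipped.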 Conditions: S. cerevisiae expressing PfHsp90, BacTiter-Glo growth, 48 h; at 9.4 µM; hits give high values.
On to `CC(=O)OCC(OC(C)=O)C(OC(C)=O)C(OC(C)=O)C(=O)Nc1cccc(C)c1` (stereo not given), for which the growth inhibition is -0.0548%.

`CCc1nc2ccccc2n1Cc1ccc(OC)c(OC)c1`: the growth inhibition is 2.55%.

Turning to `Cc1ccccc1OCC(O)CN1CCN(C)CC1` (stereo not given), the growth inhibition is 2.9%.

For the compound `C[C@H](NC(=O)C1(c2ccccc2)CCN(C(=O)[C@H]2CSCN2C(=O)OC(C)(C)C)CC1)C(=O)O`, the growth inhibition was -9.59%.

As for `O=C(O)C[C@@H](O)C(=O)O`, the growth inhibition is -8.31%.

With `CCOC(=O)n1c(=O)oc2ccccc21`, the growth inhibition is -13.3%.

With `CCSc1nc(O)c(C2OC(=O)c3c2ccc(OC)c3OC)c(=O)n1CC` (stereo not given), the growth inhibition was 9.9%.

For `Nc1nc2c(nc(SCc3ccccc3Br)n2C2OC(CO)C(O)C2O)c(=O)[nH]1` (stereo not given), the growth inhibition is -22.3%.

For `CC(C)CCc1noc(CN2CCC(CCN3CCCC3=O)CC2)n1`, the growth inhibition is 4.25%.

Take `CC(C)CCNC(=O)[C@H](CC(C)C)NC(=O)[C@H]1O[C@@H]1C(=O)O`: the growth inhibition is -0.406%.

On to `COc1ccc(CCN2C(=O)CSC2c2ccc(OC)c(OC)c2)cc1OC` (stereo not given), for which the growth inhibition was 2.57%.

With `CC(=O)c1ccc(CCCCCCCCCC(=O)O)s1`, the growth inhibition was -16.6%.

Consider `O=C1Nc2ccc3sc4ccccc4c3c2C1=O`, for which the growth inhibition is -1.28%.

Take `O=C(CN1CC[n+]2c(-c3cccs3)csc21)c1ccc(Br)cc1`: the growth inhibition was -7.32%.

Turning to `Cc1ccc(CSCC(=O)N2CCCC2)cc1`, the growth inhibition was -5.17%.

For `Cc1ccc(P(=O)(CSC(=N)N)c2ccc(C)cc2)cc1`, the growth inhibition was -1.66%.

With `COc1c2c(nc3occc13)C(CC=C(C)C)(OC)C(O)CC2` (stereo not given), the growth inhibition is 3.58%.

For `CC(C)CN1CC(C(=O)O)CC1=O` (stereo not given), the growth inhibition was -3.33%.

Take `COc1ccc(C(=O)[C@H]2[C@H]3C(=O)N(c4ccccc4)C(=O)[C@H]3C3C=CC=NN32)cc1` (stereo not given in full): the growth inhibition was 15.9%.

For the compound `O=c1c2ccccc2nc2n1CCCN2`, the growth inhibition was 6.84%.

In the case of `N#Cc1cc2c([nH]c1=O)CCCC2`, the growth inhibition was 8.49%.

Turning to `CCc1cc2c(C)cc(=O)oc2cc1OC(=O)C1CCCN1C(=O)OC(C)(C)C` (stereo not given), the growth inhibition was 5.63%.

Turning to `O=C(O)c1ccc(OCCn2ccnc2)cc1`, the growth inhibition is -4.4%.

With `O=C1NCC2=C1C(c1ccccc1)Nc1ccccc1N2` (stereo not given), the growth inhibition is 6.48%.

In the case of `COC(=O)c1cc(-c2ccc(OC)c(OC)c2)on1`, the growth inhibition was -8.12%.

Take `COC(=O)c1ccccc1NC(=O)NCc1ccccc1`: the growth inhibition is -7.31%.

`O[C@H]1COC2C1OC[C@@H]2O` (stereo not given in full): the growth inhibition was -2.02%.

For `O=c1nc2cccc3c2=c(/c1=C(\O)c1ccccc1)c1ccccc1c3=O`, the growth inhibition was -23.6%.

For `COc1ccc(CC(=O)N2CC3(C)CC2CC(C)(C)C3)cc1OC` (stereo not given), the growth inhibition is 12.2%.

With `CCc1cc2c(=O)c(-c3ccc4c(c3)OCCO4)coc2c(CN2CCCCC2C)c1O` (stereo not given), the growth inhibition is -11.5%.

In the case of `COc1ccc(-c2cc(=O)oc3cc(OC(C)C(=O)O)ccc23)cc1` (stereo not given), the growth inhibition is -0.213%.

For the compound `COC(=O)[C@@H](N)CS`, the growth inhibition is -1.65%.

Turning to `COc1cccc(C2CCCN2Cc2nc(CCC(C)C)no2)c1` (stereo not given), the growth inhibition is 11.4%.

In the case of `NS(=O)(=O)c1ccc(CCNC(=O)C2CCCN2C(=O)OCc2ccccc2)cc1` (stereo not given), the growth inhibition was -1.5%.

`O=C(O)c1ccccc1OCCOc1ccccc1`: the growth inhibition was 3.6%.

Take `Clc1ccc2c(c1)[C@H]1OCC[C@H]1[C@@H](c1ccco1)N2`: the growth inhibition was 1.42%.

With `Cn1c(Oc2ccc3c(c2)OCO3)nc2c1c(=O)n(Cc1ccccc1)c(=O)n2C`, the growth inhibition was 5.1%.

Consider `O=C(Cc1ccccc1[N+](=O)[O-])NCc1ccncc1`, for which the growth inhibition is 15%.

Regarding `COc1cccc(C2CC(=O)C3=C(C2)Nc2ccccc2N(C(=O)CCC(=O)O)C3c2ccc(F)cc2)c1` (stereo not given), the growth inhibition is 3.39%.

In the case of `COC(=O)c1[nH]c(=O)c2ccccc2c1O`, the growth inhibition was -11.7%.

Turning to `CC(C)Cc1ccc(C(C)C(=O)Nc2ccc(O)cc2)cc1` (stereo not given), the growth inhibition was -4.11%.

Turning to `Cc1cccc(Oc2coc3cc(OC(=O)c4cncc(Br)c4)ccc3c2=O)c1`, the growth inhibition is -0.933%.

Turning to `CCc1ccc(CN(C)Cc2nc(Cc3ccccc3)no2)nc1`, the growth inhibition is -0.638%.

Turning to `O=C(CN1C(=O)/C(=C/c2cccc(Br)c2)SC1=S)Nc1cccnc1`, the growth inhibition was -5.73%.

Turning to `Cc1ccc(OCCCCn2ccnc2C)c(C)c1`, the growth inhibition is -3.77%.

For `COCc1cc(=O)[nH]c(/N=C(\N)Nc2ccc(Oc3ccccc3)cc2)n1`, the growth inhibition is -12.9%.

Consider `C=C(C)[C@@H]1CC=C(CN2CCC(N3CCC(C(=O)N4CCCC4)CC3)CC2)CC1`, for which the growth inhibition is -0.183%.

For `CCOC(=O)N1c2ccccc2C=CC1OCC` (stereo not given), the growth inhibition is -5.21%.

For the compound `Cn1c(SCC(=O)c2ccccc2)nnc1-c1ccncc1`, the growth inhibition was 0.861%.

Turning to `C[N+]12CCCCC1C(COC(=O)c1ccc3c(c1)OCO3)CCC2` (stereo not given), the growth inhibition is 1.34%.

As for `Cc1ccc(C(=O)Nc2ccc(O)cc2C(=O)O)cc1C`, the growth inhibition was 4.07%.

In the case of `COc1ccc(C=NCC2COc3ccccc3O2)cc1OC` (stereo not given), the growth inhibition is 13.6%.

Regarding `COc1ccccc1C(=O)N=C1NC(=O)CC2C(=O)NCCN12` (stereo not given), the growth inhibition was 2.95%.

In the case of `CCOC(=O)N1CCc2[nH]c3ccc(C)cc3c2C1`, the growth inhibition is -0.0125%.

Turning to `CC(=O)Oc1ccc(C2OC(=O)c3ccccc3N2C(C)=O)cc1` (stereo not given), the growth inhibition was -6.47%.

As to `CCOc1ccc(C(=O)C(C)=O)c(OCC)c1`, the growth inhibition was 10.5%.

As for `CCn1c(SCC(=O)c2ccccc2)nc2ccccc2c1=O`, the growth inhibition is -10.3%.

Take `Cn1c(=O)[nH]c2nnc(-c3ccc(Cl)c(Cl)c3)nc2c1=O`: the growth inhibition was 1.34%.

Regarding `C=CCc1cccc2cc(C(=O)Nc3ccc(CC(=O)O)cc3)c(=O)oc12`, the growth inhibition was -7.68%.

As for `COc1ccc(C2NC(=O)c3ccccc3N2)cc1OC` (stereo not given), the growth inhibition is -3.61%.

For `CC(=O)N1N=C(c2cccs2)CC1c1ccc(C)o1` (stereo not given), the growth inhibition is 15.9%.

For the compound `O=C(/C=C/c1ccc(F)cc1)NC(=S)N1CCCCC1c1cccnc1` (stereo not given), the growth inhibition was 4.68%.

For the compound `CS(=O)c1ccccc1O` (stereo not given), the growth inhibition was 14.9%.

Consider `CC(C)c1ccc2[nH]c3c(c2c1)CCCC3=O`, for which the growth inhibition is 0.593%.

As to `N/C(=N\OC(=O)CCCOc1ccc(Cl)cc1Cl)c1ccncc1`, the growth inhibition is -2.92%.

As to `Cc1ccc(C2=NOC(=O)/C2=C\C=C\c2ccccc2)cc1`, the growth inhibition is 14.3%.

As to `Oc1c(Cl)cc(Cl)c(Cl)c1Cc1c(O)c(Cl)cc(Cl)c1Cl`, the growth inhibition is 104% (active).

Turning to `CCOC(=O)c1ccc(N2C(=O)C(CC(=O)NC)N(CCc3ccc(OC)c(OC)c3)C2=S)cc1` (stereo not given), the growth inhibition is 8.13%.

Regarding `O=C1OC(=O)C2C1[C@@H]1CC[C@H]2O1` (stereo not given in full), the growth inhibition is -14%.

In the case of `CCNC(=S)N1CCN(CCN2C(=O)c3cccc4cccc(c34)C2=O)CC1`, the growth inhibition is 2.01%.

As for `CC(=O)NC(NC(=S)N1CCCCCC1)C(Cl)(Cl)Cl` (stereo not given), the growth inhibition was -2.52%.

`CC(=O)O[C@H]1C(=O)[C@@]2(C)[C@H]([C@H](OC(=O)c3ccccc3)[C@]3(O)C[C@H](OC(=O)[C@H](O)C(NC(=O)c4ccccc4)c4ccccc4)C(C)=C1C3(C)C)[C@]1(OC(C)=O)CO[C@@H]1C[C@@H]2O` (stereo not given in full): the growth inhibition was 4.3%.

Consider `O=C(c1cc2cc(Br)ccc2o1)N1CCCCC1`, for which the growth inhibition was 5.37%.

In the case of `Cc1ccc2nc(N=C(N)N)nc(C)c2c1`, the growth inhibition was -4.91%.

As to `Cc1nc2ccccc2n1CC(=O)NC1CCCC1`, the growth inhibition is -8.15%.

In the case of `COc1ccc(C(=O)NCC2OCCc3ccccc32)cc1` (stereo not given), the growth inhibition is -3.22%.

Consider `COc1ccc(C(=O)CCN2CCc3cc(OC)c(OC)cc3C2)cc1`, for which the growth inhibition was 4.16%.

As to `Cc1ccc(S(=O)(=O)Oc2ccccc2/C=N/N=C(N)N)cc1`, the growth inhibition is 9.9%.

In the case of `CCCCOn1c(C)c(C(C)=O)c2c3no[n+]([O-])c3ccc21`, the growth inhibition is -14.4%.

On to `Cc1ccc(CN2CCN(Cc3cn[nH]c3C3CCCCC3)CC2CCO)cc1` (stereo not given), for which the growth inhibition was -25.7%.

Take `Cc1c2c(nc3c(C)cccc13)OC(C)C2` (stereo not given): the growth inhibition is 8.19%.

In the case of `COc1ccc(-n2cc(CNCc3cccnc3)c(-c3cccc(F)c3)n2)cc1`, the growth inhibition was -18.3%.

As to `O=C(CN1CCN(Cc2ccccc2)CC1)N1CCCc2c1c(=O)oc1ccc(O)cc21`, the growth inhibition was -7.45%.

With `Cc1ccc2ncnc(NCCCCCC(=O)O)c2c1`, the growth inhibition is 4.2%.

As to `O=C(NCc1ccco1)/C(=C\C=C\c1ccccc1)NC(=O)c1ccccc1Br`, the growth inhibition is -0.463%.

Consider `C/C(NC(=O)c1cccs1)=C1\C(=O)C[C@@H]2[C@H]1C2(C)C`, for which the growth inhibition is 1.59%.

Turning to `COc1cc(C(=O)N/C(=C\c2cn(C)c3ccccc23)C(=O)NCCCO)cc(OC)c1OC`, the growth inhibition was 13.5%.

For `CCOC(=O)NN1C(=O)c2ccccc2NC1c1ccc(OC)c(OC)c1` (stereo not given), the growth inhibition is -6.91%.

With `O=C(Oc1cccccc1=O)c1ccccc1`, the growth inhibition is 11%.

For `Cc1ccccc1NC(=O)NCCc1c[nH]c2ccccc12`, the growth inhibition is 17.7%.

Turning to `COc1cccc(N2C(=O)[C@H]3C(C(=O)c4cnccn4)=NN[C@H]3C2=O)c1`, the growth inhibition is -1.02%.

For the compound `COc1ccc(-c2[nH]ncc2C=O)cc1OC`, the growth inhibition is 7.91%.

With `CC(C)c1ccc(/C=C/C(=O)O)cc1`, the growth inhibition is -10.9%.

Take `O=Cc1ccccc1Oc1ccccc1`: the growth inhibition was -0.351%.

`CCC(C)n1ncn(-c2ccc(N3CCN(c4ccc(OCC5COC(Cn6cncn6)(c6ccc(Cl)cc6Cl)O5)cc4)CC3)cc2)c1=O` (stereo not given): the growth inhibition is -1.74%.
